# Laboratory results taken from PubChem BioAssay (Tox21).
# Records with an inconclusive call do not appear. Where a call stands in place of a potency, no number is given. A structure can be active in one record and inactive in another. Activity calls are given as the source filed them. Unless noted, the call rests on the fitted dose curve; in most records, active means well fitted curve in the direction sought with a large enough effect in the repeat runs; inconclusive means weak or mixed curves; inactive means no such curve, though single readings can be large; an effect the other way counts as inactive or inconclusive.
# Columns and labels:
# [1] = molecular target: Luciferin 4-monooxygenase (Photinus pyralis) (UniProt P08659); assay: qHTS assay to identify small molecule inhibitors of firefly luciferase (AID 1224835); further: nearly all actives have a fitted effect of over 25% in size; settings: purified P. pyralis luciferase, luminescence inhibition; series mostly up to 52.9 µM
# In short: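 Inhibition of purified Photinus luciferase is measured by luminescence. Substrate levels (D-luciferin, ATP) sit at their KM values. Each compound is tested in a concentration series.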
# [2] = qHTS assay to identify small molecule agonists of the constitutive androstane receptor (CAR) signaling pathway - cell viability counter screen (AID 1224836); settings: HepG2-CYP2B6-hCAR viability, CellTiter-Fluor, 23 h, PK11195 added to every well; series mostly up to 92.4 µM; further: nearly all actives have a fitted effect of over 45% in size
# In short: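 Cells were seeded and incubated 4 hrs. Compounds were added across 15 concentrations together with PK11195 at 0.75 uM final. Plates were incubated 23 hrs at 37 C. CellTiter-Fluor was added and fluorescence measured.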
# [3] = qHTS assay to identify small molecule antagonists of the constitutive androstane receptor (CAR) signaling pathway - cell viability counter screen (AID 1224837); settings: HepG2-CYP2B6-hCAR viability, CellTiter-Fluor, 23 h, co-treated with 50 nM CITCO; series mostly up to 92.4 µM; further: nearly all actives have a fitted effect of over 45% in size
# In short: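 Cytotoxicity counter-screen: CellTiter-Fluor fluorescence after 23 h compound exposure (15-point qHTS) in double-stable HepG2-CYP2B6-hCAR cells, with 50 nM CITCO added.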
# [4] = molecular target: Nuclear receptor subfamily 1 group I member 3 (Homo sapiens) (UniProt Q14994); assay: qHTS assay to identify small molecule antagonists of the constitutive androstane receptor (CAR) signaling pathway (AID 1224838); settings: HepG2-CYP2B6-hCAR luciferase, CITCO-stimulated, 24 h; series mostly up to 92.4 µM;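 further: HepG2 cells stably expressing hCAR with CYP2B6 luciferase reporter stimulated by CITCO; nearly all actives have a fitted effect of over 40% in size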
# In short: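 Antagonism measured as luciferase signal (ONE-Glo, 30 min, room temperature) in CAR-stimulated cells: HepG2-CYP2B6-hCAR double-stable line exposed 24 hr at 37 C to compound in a 15-point series plus 50 nM CITCO.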
# [5] = molecular target: Nuclear receptor subfamily 1 group I member 3 (Homo sapiens) (UniProt Q14994); assay: qHTS assay to identify small molecule agonists of the constitutive androstane receptor (CAR) signaling pathway (AID 1224839); settings: HepG2 hCAR CYP2B6-luciferase, agonist mode, 24 h; series mostly up to 92.4 µM; further: nearly all actives have a fitted effect of over 15% in size
# In short: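 Cells were plated and incubated 4 hrs, then dosed with compounds at 15 concentrations. PK11195 was added to 0.75 uM final. After 24 hrs at 37 C, luciferase luminescence was measured.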
# [6] = qHTS assay to identify small molecule antagonists of the estrogen related receptor signaling pathway with the pleiotropic PPARgamma coactivator (PGC) from Tox21 10K library - cell viability counter screen (AID 1224840; active means well fitted cell-killing curve with a large enough effect in the repeat runs, not every such curve was filed as active; further: nearly all actives have a fitted effect of over 40% in size); settings: PGC/ERR reporter cells viability, CellTiter-Fluor, 17.5 h; series mostly up to 92.4 µM
# In short: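 Counter-screen for cytotoxicity: after 17.5 h compound exposure at 37 C, CellTiter-Fluor reagent added to PGC/ERR cells for 30 min and fluorescence read. Cells were seeded at 2,000 per well 6 h before dosing.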
# [7] = qHTS assay to identify small molecule antagonists of the estrogen related receptor signaling pathway with the pleiotropic PPARgamma coactivator (PGC) from Tox21 10K library (AID 1224841; call rule not given here; further: actives are mostly falling curves and most rising ones were filed inactive; nearly all actives have a fitted effect of over 50% in size); settings: PGC/ERR reporter cell line, ONE-Glo luciferase, 18 h; series mostly up to 92.4 µM
# In short: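 Luminescence (One-Glo, 30 min at room temperature) after 18 h compound treatment at 37 C of PGC/ERR reporter cells plated at 2,000 cells/well and settled 6 h beforehand.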
# [8] = qHTS assay to identify small molecule agonists of the estrogen related receptor signaling pathway with the pleiotropic PPARgamma coactivator (PGC) from Tox21 10K library (AID 1224842); settings: PGC/ERR reporter cell line, luciferase ONE-Glo, 18 h; series mostly up to 92.4 µM; further: nearly all actives have a fitted effect of over 15% in size
# In short: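 Luminescence from One-Glo (30 min, room temperature) measured after PGC/ERR cells had 18 h at 37 C with pinned compound (23 nL in DMSO). Cells had been seeded at 2,000 per well and pre-incubated 6 h.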
# [9] = qHTS assay to identify small molecule antagonists of the estrogen related receptor (ERR) signaling pathway from Tox21 library - cell viability counter screen (AID 1224834); settings: ERR reporter cells viability, CellTiter-Fluor, 17.5 h; series mostly up to 92.4 µM; further: nearly all actives have a fitted effect of over 30% in size
# In short: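 CellTiter-Fluor fluorescence, read after 30 min at 37 C, measures viability of ERR cells. Cells plated at 2,000/well and incubated 6 h before pin-tool compound addition, then exposed 17.5 hours at 37 C.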
# Potency means the concentration at half of the fitted maximal effect.
# Nuclear receptor subfamily 1 group I member 3 (Homo sapiens), sequence (Q14994 whole entry, looked up): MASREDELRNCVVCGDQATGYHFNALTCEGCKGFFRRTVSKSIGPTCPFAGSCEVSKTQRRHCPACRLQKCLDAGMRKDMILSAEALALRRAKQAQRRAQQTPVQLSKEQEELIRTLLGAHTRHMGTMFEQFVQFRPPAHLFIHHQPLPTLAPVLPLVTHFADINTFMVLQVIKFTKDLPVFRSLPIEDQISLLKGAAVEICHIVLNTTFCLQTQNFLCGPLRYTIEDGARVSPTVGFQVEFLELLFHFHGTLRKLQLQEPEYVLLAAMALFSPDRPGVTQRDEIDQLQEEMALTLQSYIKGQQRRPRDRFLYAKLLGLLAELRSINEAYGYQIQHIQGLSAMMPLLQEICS
# Luciferin 4-monooxygenase (Photinus pyralis), sequence (P08659 whole entry, looked up): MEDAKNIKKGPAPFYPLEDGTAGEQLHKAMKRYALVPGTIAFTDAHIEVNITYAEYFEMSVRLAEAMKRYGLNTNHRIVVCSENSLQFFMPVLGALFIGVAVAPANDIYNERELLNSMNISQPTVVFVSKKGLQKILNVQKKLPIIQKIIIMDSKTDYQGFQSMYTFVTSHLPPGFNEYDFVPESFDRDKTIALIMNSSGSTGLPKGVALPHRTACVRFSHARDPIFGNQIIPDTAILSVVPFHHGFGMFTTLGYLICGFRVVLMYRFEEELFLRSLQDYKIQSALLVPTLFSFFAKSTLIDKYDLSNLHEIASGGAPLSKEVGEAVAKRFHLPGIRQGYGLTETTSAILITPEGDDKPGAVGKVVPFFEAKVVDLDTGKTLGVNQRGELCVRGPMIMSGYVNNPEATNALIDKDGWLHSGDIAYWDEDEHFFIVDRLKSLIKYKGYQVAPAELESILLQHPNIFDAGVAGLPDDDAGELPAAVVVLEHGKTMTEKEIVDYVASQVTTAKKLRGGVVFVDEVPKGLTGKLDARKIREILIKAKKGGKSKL
SMILES,Potency [1],Potency [2],Potency [3],Potency [4],Potency [5],Potency [6],Potency [7],Potency [8],Potency [9]
CC(=O)OCC[N+](C)(C)C,inactive,inactive,inactive,inactive,inactive,–,–,–,–
O=C(Cn1ccnc1[N+](=O)[O-])NCCO,inactive,inactive,inactive,inactive,inactive,–,–,–,–
CCC(=O)C1CC(C(C)C)CC=C1C (centres undefined),inactive,inactive,inactive,inactive,inactive,inactive,inactive,inactive,–
C=C(C)C(=O)OCCCCCCCCCCCCC,inactive,inactive,inactive,inactive,inactive,–,–,–,–
N#CCCN(CCO)CCO,inactive,inactive,inactive,inactive,–,inactive,–,–,–
C=CC(=O)OCC1CC2CC1C1CCC(COC(=O)C=C)C21 (centres undefined),inactive,inactive,inactive,inactive,inactive,68.6 µM (active),–,–,–
CNC(=O)c1cnn(-c2nc(N)c3ncn([C@@H]4O[C@H](CO)[C@@H](O)[C@H]4O)c3n2)c1,inactive,inactive,inactive,inactive,inactive,inactive,–,–,–
Cc1ccc(CO)cc1,inactive,inactive,inactive,inactive,inactive,inactive,–,–,–
COC(=O)C1=C(C)NC(C)=C(C(=O)O[C@@H]2CCCN(Cc3ccccc3)C2)[C@@H]1c1cccc([N+](=O)[O-])c1,inactive,inactive,inactive,inactive,inactive,–,–,inactive,–
CC(=O)OCC(=O)NCCCOc1cccc(CN2CCCCC2)c1,inactive,inactive,inactive,inactive,inactive,inactive,inactive,inactive,–
c1ccc2c(c1)CCc1ccccc1N2,63.6 µM (active),inactive,inactive,inactive,54.8 µM (active),inactive,–,–,–
CC1=Nc2ccc3ccccc3c2C1(C)C,–,inactive,–,–,–,inactive,–,inactive,inactive
COC(=O)[C@H]1[C@H]2C[C@@H]3c4[nH]c5cc(OC)ccc5c4CCN3C[C@H]2C[C@@H](OC(=O)/C=C/c2ccc(O)c(OC)c2)[C@@H]1OC,inactive,inactive,inactive,inactive,inactive,–,–,inactive,–
C[C@]12CC[C@@H]3c4ccc(O)cc4CC[C@H]3[C@@H]1CC[C@@H]2OC(=O)CCC1CCCC1,inactive,inactive,inactive,inactive,15.4 µM (active),61.1 µM (active) and inactive,inactive,–,–
CCOC(=O)OC(C)OC(=O)[C@@H]1N2C(=O)[C@@H](NC(=O)[C@H](N)c3ccccc3)[C@H]2SC1(C)C (some centres undefined),inactive,inactive,inactive,inactive,inactive,inactive,–,–,–
O=C=Nc1ccc(Cl)c(Cl)c1,–,inactive,inactive,inactive,inactive,inactive,inactive,inactive,inactive
CCC(C)COC(=O)CC(C)C (centres undefined),inactive,inactive,inactive,inactive,inactive,–,–,–,–
CC(=O)Nc1cc(S(=O)(=O)O)cc2cc(S(=O)(=O)O)c(N=Nc3ccccc3)c(O)c12,–,30.6 µM (active),27.3 µM (active),inactive,inactive,27.3 µM (active),–,inactive,24.3 µM (active)
N#CCc1ccc(Cl)cc1Cl,inactive,inactive,inactive,inactive,inactive,inactive,inactive,inactive,–
CCCCCCCCCI,–,inactive,inactive,inactive,inactive,inactive,inactive,8.79 µM (active),inactive
CS(=O)(=O)c1ccc(-c2cn3ccccc3n2)cc1,–,inactive,–,inactive,2.11 µM (active),inactive,inactive,–,inactive

SMILES,Potency [1],Potency [2],Potency [3],Potency [4],Potency [5],Potency [6],Potency [7],Potency [8],Potency [9]
CC(=O)c1ccc([N+](=O)[O-])cc1,inactive,inactive,inactive,–,–,inactive,inactive,inactive,–
O=C1c2ccccc2C(=O)C1(O)O,inactive,–,–,–,inactive,inactive,inactive,–,–
CN1CC(=O)N2[C@H](c3ccc4c(c3)OCO4)c3[nH]c4ccccc4c3C[C@@H]2C1=O,inactive,inactive,inactive,inactive,–,inactive,–,–,–
CCOC(=O)/C=C/C(=O)OCC,inactive,inactive,inactive,–,–,inactive,inactive,–,–
COc1cc(Nc2c(C#N)cnc3cc(OCCCN4CCN(C)CC4)c(OC)cc23)c(Cl)cc1Cl,inactive,inactive,–,–,–,inactive,–,–,–
COc1cc(N)c(Cl)cc1C(=O)NC1CCN(CCCOc2ccc(F)cc2)CC1OC (centres undefined),inactive,inactive,inactive,–,–,–,–,inactive,–
CCn1cc(C(=O)O)c(=O)c2cc(F)c(N3CCNCC3)cc21,inactive,inactive,inactive,–,–,inactive,–,–,–
COc1ccccc1NC(=O)c1cc2ccccc2cc1O,17.8 µM (active),inactive,inactive,inactive,–,inactive,15.4 µM (active),–,–
Nc1nc2ccc([N+](=O)[O-])cc2s1,–,–,–,inactive,–,–,–,–,–
OC[C@H]1O[C@@H](n2cnc3c(=S)nc[nH]c32)[C@H](O)[C@@H]1O,inactive,–,–,1.88 µM (active),inactive,inactive,inactive,–,–
O=C=Nc1cccc(C(F)(F)F)c1,inactive,inactive,inactive,–,–,inactive,–,inactive,–
Clc1ccc(Nc2nnc(Cc3ccncc3)c3ccccc23)cc1,–,–,–,inactive,7.5 µM (active),inactive,13.3 µM (active),inactive,–
CCOC(=O)[C@H](CCc1ccccc1)N[C@@H](C)C(=O)N(CC(=O)O)C1Cc2ccccc2C1,inactive,inactive,inactive,–,–,inactive,–,–,–
CO[C@]1(NC(=O)CSC(F)F)C(=O)N2C(C(=O)O)=C(CSc3nnnn3CCO)CO[C@H]21,inactive,inactive,inactive,–,–,inactive,–,–,–
O=[N+]([O-])c1ccc(Nc2ccc(Nc3ccccc3)c(S(=O)(=O)O)c2)c([N+](=O)[O-])c1,inactive,–,inactive,inactive,inactive,inactive,–,–,–
O=Cc1c2ccccc2c(Cl)c2ccccc12,inactive,inactive,inactive,–,–,–,13.3 µM (active),inactive,–
C(=C\c1ccccc1)/c1ccccc1,7.9 µM (active),inactive,inactive,inactive,–,inactive,inactive,–,–
NC1[C@H]2CN(c3nc4c(cc3F)c(=O)c(C(=O)O)cn4-c3ccc(F)cc3F)C[C@@H]12 (some centres undefined),inactive,inactive,–,inactive,–,–,inactive,–,–
COc1ccccc1N1CCN(CCCCNC(=O)c2ccc(-c3ccc(C(C)=O)cc3)cc2)CC1,inactive,inactive,inactive,–,–,inactive,–,–,–
CC1(C)[C@H](C(=O)O)N2C(=O)C[C@H]2S1(=O)=O,inactive,inactive,inactive,inactive,–,–,inactive,inactive,–
O=[N+]([O-])c1cc(C2CCCCC2)c(O)c([N+](=O)[O-])c1,39.8 µM (active),12.2 µM (active),15.3 µM (active),–,inactive,–,4.84 µM (active),inactive,–

SMILES,Potency [1],Potency [2],Potency [3],Potency [4],Potency [5],Potency [6],Potency [7],Potency [8],Potency [9]
CC(=O)[C@H]1[C@H](C#N)C[C@H]2[C@@H]3CC=C4C[C@@H](O)CC[C@]4(C)[C@H]3CC[C@@]21C,inactive,inactive,inactive,–,–,inactive,inactive,–,–
CCOC(=O)c1ccccc1C(=C1C=C(Br)C(=O)C(Br)=C1)c1cc(Br)c(O)c(Br)c1,66.8 µM (active),inactive,inactive,–,–,–,51.3 µM (active),inactive,–
CN1CCCC(n2nc(Cc3ccc(Cl)cc3)c3ccccc3c2=O)CC1 (centres undefined),inactive,23.7 µM (active),16.8 µM (active),–,inactive,inactive,inactive,inactive,–
CC(C)C=O,–,inactive,inactive,inactive,inactive,inactive,inactive,–,–
CC[C@]1(O)C[C@H]2CN(CCc3c([nH]c4ccccc34)[C@@](C(=O)OC)(c3cc4c(cc3OC)N(C=O)[C@H]3[C@@](O)(C(=O)OC)[C@H](OC(C)=O)[C@]5(CC)C=CCN6CC[C@]43[C@@H]65)C2)C1,inactive,–,–,0.211 µM (active),inactive,–,–,–,–
C=C(C)[C@@H]1CCC2=CCC[C@@H](C)[C@]2(C)C1,inactive,inactive,inactive,–,inactive,–,inactive,–,–
COc1ccccc1N1CCN(CC(O)COc2cccc3ccccc23)CC1 (centres undefined),inactive,inactive,–,inactive,–,inactive,–,–,–
Oc1ccc(Cl)c2cccnc12,inactive,–,–,–,–,inactive,4.73 µM (active),inactive,–
C[C@@H](CN(C)C)CN1c2ccccc2Sc2ccccc21,inactive,–,–,inactive,–,inactive,inactive,inactive,–
Oc1cccc(Nc2ccccc2)c1,37.1 µM (active),inactive,inactive,inactive,–,inactive,–,–,–
CCOC(=O)c1ccc(C#Cc2ccc3c(c2)C(C)(C)CCS3)nc1,inactive,inactive,inactive,–,–,inactive,–,–,–
O=C1Cc2ccccc2N1c1c(Cl)cccc1Cl,inactive,inactive,inactive,inactive,–,inactive,inactive,–,–
COc1cc(C(=O)NCCCCCC(=O)O)cc(OC)c1OC,inactive,inactive,inactive,inactive,–,inactive,inactive,inactive,–
Oc1cccc(O)c1O,inactive,–,inactive,inactive,inactive,–,inactive,8.56 µM (active),–
O=c1c(O)c(-c2ccc(O)cc2)oc2cc(O)cc(O)c12,–,inactive,inactive,inactive,36.8 µM (active),inactive,inactive,inactive,–
CCOc1ccc(Cc2nccc3cc(OCC)c(OCC)cc23)cc1OCC,inactive,inactive,–,inactive,inactive,inactive,–,–,–
CN1C(C(=O)Nc2ccccn2)=C(O)c2sccc2S1(=O)=O,–,inactive,inactive,inactive,inactive,inactive,–,–,–
CC(C)Nc1cccnc1N1CCN(C(=O)c2cc3cc(NS(C)(=O)=O)ccc3[nH]2)CC1,inactive,inactive,inactive,inactive,–,inactive,inactive,inactive,–
C/C=C(/C(=C/C)c1ccc(O)cc1)c1ccc(O)cc1,inactive,inactive,inactive,inactive,–,inactive,–,–,–
